Bioassay records: PubChem, The Scripps Research Institute Molecular Screening Center
Sampled rows, rich in hits. Any-hit rate of the full collection: about 3.4%.
FBW7 activator: human FBW7 E3 ligase activation, primary screen | AID 1259310 | Q969H0 | AlphaScreen FBW7–phospho-cyclin E peptide binding, activator screen | 650,000 tested, 0.13% active | normalized activity (activation), % at 26.1 µM; in the data active means normalized activity above about 1.9%;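 further: purified mutant Fbw7 with reduced substrate affinity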
Target sequence (Q969H0 whole entry, looked up): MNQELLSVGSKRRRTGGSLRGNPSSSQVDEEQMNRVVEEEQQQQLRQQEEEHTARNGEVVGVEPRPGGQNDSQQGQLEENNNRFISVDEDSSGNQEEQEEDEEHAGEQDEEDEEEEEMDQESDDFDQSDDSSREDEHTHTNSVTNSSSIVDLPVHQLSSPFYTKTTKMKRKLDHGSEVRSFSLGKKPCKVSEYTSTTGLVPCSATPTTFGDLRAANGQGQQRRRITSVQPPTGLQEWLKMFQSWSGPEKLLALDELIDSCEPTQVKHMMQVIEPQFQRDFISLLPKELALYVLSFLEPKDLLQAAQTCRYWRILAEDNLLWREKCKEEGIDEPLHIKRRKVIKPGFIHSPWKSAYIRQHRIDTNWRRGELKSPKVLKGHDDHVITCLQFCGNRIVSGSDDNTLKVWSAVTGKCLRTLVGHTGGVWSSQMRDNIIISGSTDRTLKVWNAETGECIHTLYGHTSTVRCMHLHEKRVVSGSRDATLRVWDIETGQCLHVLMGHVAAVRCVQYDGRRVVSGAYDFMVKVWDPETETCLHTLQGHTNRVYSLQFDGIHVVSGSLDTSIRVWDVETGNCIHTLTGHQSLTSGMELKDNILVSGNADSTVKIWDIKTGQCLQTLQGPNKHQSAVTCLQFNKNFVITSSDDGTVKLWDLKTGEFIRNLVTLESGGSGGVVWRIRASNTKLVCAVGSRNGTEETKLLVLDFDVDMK
TEAD-YAP inh: TEAD-YAP interaction inhibition; HEK-TIYL cells, TEAD-Gal4/YAP UAS-luciferase luminescence; 640,000 tested, 1.4% active; AID 1259422; inhibition, % at 9.12 µM; in the data active means inhibition above about 32%;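 further: 0% = median of test compound wells and 100% = reference inhibitor wells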
MITF inh: blocks human microphthalmia-associated transcription factor; 650,000 tested, 0.91% active; AID 1259374; O75030; inhibition, % at 2.6 µM; AlphaScreen MITF homodimerization, bead proximity signal; in the data active means inhibition above about 50%;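 further: 0% = vehicle wells with protein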
GPR151 ag: activators of human GPR151; Q8TDV0; PathHunter beta-arrestin GPR151 cells, luminescence; activation, % at 11.2 µM; 650,000 tested, 1% active; in the data active means activation above about 4.9%;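 further: 0% = median of compound wells and 100% = cells with positive control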
* hit, by the source's call.

SMILES	FBW7 activator	TEAD-YAP inh	MITF inh	GPR151 ag
COC(=O)c1ccc2c(c1)NC(=O)/C(=C\c1cccc(C)c1)S2	0	5	0	2
O=c1[nH]c2ccccc2n1CCCN1CCCCC1	0	-2	-5	1
CCOC(=O)C1=CN(C(C)C)C=C(C(=O)OCC)C1c1cccc(OC)c1	8.5*	-2	-42	1
Clc1ccc(-n2ncc3c(NC(c4ccccc4)c4ccccc4)ncnc32)cc1	0	-3	1	2
COc1ccc(/C=C/c2nc3ccccc3c(=O)[nH]2)cc1O	0	44*	6	-9
COC(=O)c1c(NC(=O)c2ccc(C)cc2)sc2c1CCCCC2	0	-1	6	-1
CCCNc1nc(Nc2ccccn2)nc2c1ncn2-c1ccsc1	0	62*	9	-1
CCC1=NN2C(=N)/C(=C\c3cccc(OCCOc4cc(C)ccc4C)c3)C(=O)N=C2S1	0	-56	63*	-1
O=C(CCl)NCC1(c2ccccc2)CCCC1	2	58*	7	0
CCOCCCNC(=O)c1cnn2c(C)c(Cc3ccccc3Cl)c(C)nc12	1	-2	17	0
COc1cc(C2NC(=S)NC(C)=C2C(=O)Nc2ccc(F)c(F)c2)ccc1O (stereo not drawn)	0	-3	-6	-1
COc1ccc(Cc2nnc(NCc3ccco3)[nH]c2=O)cc1	0	58*	7	1
COc1cccc(C2N=C(N)Nc3nc4ccccc4n32)c1O (stereo not drawn)	0	3	-6	-1
Cc1ccc(NC(=O)NC(=O)c2cccc(Cn3cc(C(F)(F)F)ccc3=O)c2)nc1	0	-13	6	4
CNC(=O)c1ccccc1Nc1cc(Nc2ccc3c(c2)OCO3)ncc1C(F)(F)F	0	41*	-7	0
Cc1cc(C)c(S(=O)(=O)Nc2ccc3c(c2)CCCN3C(=O)C(C)C)cc1C	2.0*	2	-7	1
Cc1ccccc1-c1nnc(SCC(=O)N2CCOCC2)o1	0	-53	13	0
CC(C)N1C/C(=C/c2cccnc2)C(=O)/C(=C/c2cccnc2)C1	0	52*	11	0
CC(C)CCn1c(SCC(=O)Nc2nccs2)nc2ccsc2c1=O	0	-9	7	1
O=C(Nc1ccc(F)c(Cl)c1)c1ccc(Cl)c([N+](=O)[O-])c1	0	2	3	1
O=C(Nc1ccc(F)cc1)c1ccc(Cl)c([N+](=O)[O-])c1	0	48*	19	1
Cc1ccc(/C=C2/SC(=S)N(CCCCCC(=O)O)C2=O)o1	0	39*	40	2
Cc1cccc(NC(c2ccc(F)cc2)c2ccc3cccnc3c2O)n1 (stereo not drawn)	0	86*	26	-2
Cc1noc(C(=O)NC2CCCC2)c1Cl	0	0	14	-1
O=c1[nH]c(=O)n(-c2ccc(Cl)cc2)c(O)c1/C=N/n1cnnc1	0	-1	-1	-1
SMILES	FBW7 activator	TEAD-YAP inh	MITF inh	GPR151 ag
COc1ccc(SCCCC(=O)Nc2c3c(nn2C)CCC3)cc1	0	45*	10	0
CC(Sc1nc(N)cc(=O)[nH]1)C(=O)O (stereo not drawn)	0	-2	8	-1
Cc1noc(C)c1-c1nc(NCCOc2ccccc2)c2ncn(C3CCCCC3)c2n1	0	2	-3	-1
O=C(OCC(=O)N(C1CCCCC1)C1CCCCC1)c1cc[n+]([O-])cc1	0	3	5	1
O=C(c1ccc(Br)s1)N1CCC[C@@H]1[C@@H](O)c1nccs1	0	1	14	0
CCc1ccc(OCC(O)Cn2c(N3CCCCCC3)nc3c2c(=O)[nH]c(=O)n3C)cc1 (stereo not drawn)	0	-4	-2	0
COc1cc(Nc2nc(NCCCN3CCCC3=O)c3ncn(-c4ccccc4)c3n2)cc(OC)c1OC	0	49*	9	-1
CCOC(=O)C(C)Oc1ccc2c(=O)c(-c3ccc(OC(C)C)cc3)coc2c1 (stereo not drawn)	0	0	-4	1
COc1cccc(C2C3=C(NCCN=C3c3ccc(Cl)cc3)C(=O)N2c2ccccc2)c1 (stereo not drawn)	0	58*	6	1
CCOc1ccc(Br)cc1C1NC(=S)NC(C)=C1C(C)=O (stereo not drawn)	0	0	-11	0
CC1=C(C(=O)OC(C)(C)C)C(c2ccc(Cl)cc2)C(C#N)=C(SCC(=O)Nc2cc(C)ccc2C)N1 (stereo not drawn)	0	1	-12	3
CCc1nc2nc(C)cc(Nc3ccc(F)cc3)n2n1	0	-7	-14	0
FC(F)(F)c1ccc(Cn2cnc3c(NC4CCN(Cc5ccccc5)CC4)nc(Cl)nc32)cc1	0	20	4	1
O=c1nc(N/N=C/c2ccc(Cl)cc2Cl)cn[nH]1	0	67*	7	-7
O=S(=O)(Nc1ccc(Br)c2cccnc12)c1ccccc1	0	33*	19	-2
CCN(CC)c1ccc(/C=N\Nc2ncc(F)c(N3CCOCC3)n2)c(O)c1	-1	37*	62*	0
CC(Oc1cccc2ccccc12)C(=O)N/N=C/c1cc([N+](=O)[O-])ccc1O (stereo not drawn)	0	37*	19	2
COc1ccc(NC(=O)c2cnc(N3CCN(c4ncccn4)CC3)c3ccccc23)c(OC)c1	0	50*	12	2
CCOC(=O)c1ccc(N2C(=O)CC(Sc3ncccc3C(=O)O)C2=O)cc1 (stereo not drawn)	0	2	11	3
COC(=O)c1c(OCCc2ccsc2)cc(=O)n2c1CCN(CCCSC)CC2	0	1	3	0
CCOC(=O)c1cnc2c(OC)cccc2c1NC1CCCCC1	0	55*	5	4
CN(C)c1ccc(/C=N/NC(=O)c2cccc(O)c2)cc1	0	60*	-4	-6
CCCCN1/C(=C/c2ccc3cc(OC)ccc3[n+]2CC)Sc2ccc(OC)cc21	-1	89*	18	2
O=c1[nH]c2ccc(S(=O)(=O)NCCCO)cc2[nH]1	1.9*	5	21	0
C/C(=N\NC(=O)C1CC1c1ccccc1)c1c(O)cc(C)oc1=O (stereo not drawn)	1	7	8	-1
SMILES	FBW7 activator	TEAD-YAP inh	MITF inh	GPR151 ag
Cc1ccc(Cl)cc1NC(=O)CSc1nc2ccccc2[nH]1	0	-8	3	1
O=C(Nc1cc(Oc2ccccc2)cc([N+](=O)[O-])c1)c1ccc(OC(=O)c2cc3nc(-c4ccccc4)cc(C(F)(F)F)n3n2)cc1	0	0	2	1
COc1cc(Nc2nc(NC3CC3)c3ncn(-c4ccsc4)c3n2)cc(OC)c1OC	0	34*	2	2
COc1cc(Nc2ccnc(N3CCN(c4ccccn4)CC3)n2)cc(OC)c1OC	0	36*	11	0
OCCNc1nc(-c2ccc(N3CCOCC3)nc2)nc2c1ncn2-c1ccsc1	0	34*	-2	0
CN(Cc1ccno1)C(=O)CC1(c2ccc(-c3ccccc3)cc2)CC(=O)N(C)C1=O (stereo not drawn)	0	-58	-6	0
CCC[C@@H]1NC(=O)[C@H]2CN(C(=O)c3ccc(C(F)(F)F)cc3)CCN2C1=O	0	8	0	0
